The record followed here is PubChem BioAssay.

Where “and” joins values, the source holds several entries; their conditions need not be identical. Equal values may be shown once. More than one record can exist for a structure, and the calls need not agree. Calls of active or inactive are those of the source. Unless noted, how the calls were made is not given here.

The nature of assay [1]: compounds altering circadian rhythm period length – cell-based, LOPAC library, luminescence reporter (AID 2774).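 Further: values are relative to mean of DMSO wells on each plate.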 The following applies: circadian reporter cells, at 7 µM, actives lie on both sides.
Assay [2] deals with Hepatitis C virus NS3 helicase. The assay can be described thus: blockers of NS3h binding to ssDNA – biochemical, fluorescence polarization, LOPAC1280 library, primary screen (AID 687035; in the data active means inhibition above about 37%). The following applies: Purified HCV NS3 helicase, Cy5-dT15 ssDNA binding fluorescence polarization; stronger effect = higher value; concentration not given here. Background: Polarisation of emitted light reports the rotation of a fluorescent probe.

Assay [3] can be described thus: compounds altering Cy5-DNA-NS3h complex signal – biochemical, LOPAC1280, artefact control for HCV NS3 helicase inhibitor project (AID 687037). The following applies: Cy5-DNA-NS3h complex fluorescence interference counterscreen.
The subject of assay [4] is Aerobactin synthetase IucA (Klebsiella pneumoniae). The assay is described as follows: inhibition of K. pneumoniae IucA enzyme – biochemical, Tocris library, absorbance (AID 1345561).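 Further: 100% = enzyme without compound and 0% = no enzyme.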 The note with it: purified IucA enzyme assay, absorbance (OD) read-out; stronger effect = lower value;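 tested at 8 µM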.
Assay [5] deals with Aerobactin synthetase IucA (Klebsiella pneumoniae, hypervirulent). The assay is described as follows: biochemical IucA inhibition screen of LOPAC library by absorbance (AID 1346212).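 Further: 100% = no compound wells and 0% = no enzyme wells.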 The note with it: IucA enzyme assay, absorbance (OD) readout; stronger effect = lower value;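 tested at 8 µM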.
Assay [6] can be described thus: viability loss with induced miR-34 in A549 – imaging, A549 dox-inducible miR-34, nuclei and caspase counts, primary screen (AID 1347080;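 active means compounds whose cell count with miR-34 switched on is under 0.7 times the count with it off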). The note with it: A549 miR-34 inducible, Hoechst nuclei count, 48 h.
The nature of assay [7]: blockers of cellular phospholipid synthesis – cell-based, LOPAC library, screen 4, primary screen (AID 1347384). The note with it: animal cells, phospholipid biosynthesis inhibition screen; at 10 µM.
Assay [8] is described as follows: galactose survival enhancers in mitochondrial complex I cybrids – cell-based, galactose medium, ATP luminescence, primary screen (AID 1645843;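 active means z-score of at least 1.8 in each of two replicates, scored against plate mean and spread of sample wells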;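 further: positive z means more ATP and so rescue of galactose-driven cybrid death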). The following applies: complex I mutant cybrid cells, 72 h, stronger effect = higher value.
The nature of assay [9]: P. berghei load reduction in hepatocytes – cell-based, HepG2, luciferase luminescence, HepG2 viability, primary screen (AID 624349; in the data active means parasite load remaining mostly below about 12%, no sharp cut-off; inactive means mostly above about 10%;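 further: 100% = mean of DMSO negative control wells on the same plate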). The note with it: P. berghei liver stage in HepG2, luciferase luminescence, concentration not given here; parasite load remaining: stronger effect = lower value; viability: measured here: HepG2 viability without parasites.
A short description of assay [10]: EMT-state selective cytotoxicity in co-culture – imaging, PC-3E GFP, TEM4-18 mCherry, primary screen (AID 1345086;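 active means compounds killing one labelled cell type while sparing the other, by normalised counts and ratio limits, not self-fluorescent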;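 on all read-outs here: cells exposed to compound for 72 h before imaging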;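 on red/green cell ratio (normalised): normalised mesenchymal count divided by normalised epithelial count so high means epithelial killing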). The following applies: PC-3E GFP / TEM4-18 mCherry co-culture, imaging cell counts, at 1 µM; for red/green cell ratio (normalised): actives lie on both sides.
Assay [11] concerns the target Mitogen-activated protein kinase 7 (Homo sapiens) (UniProt Q13164). The assay is described as follows: Gal4-ERK5 driven luciferase induction – cell-based, HTS, primary screen (AID 1508626;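 active means luciferase signal above three times the same-plate solvent-only control wells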;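 further: luciferase driven by Gal4-ERK5 fusion binding five Gal4 sites before minimal TATA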). The following applies: HeLa Gal4-ERK5 transactivation, 18 h, at 5 µM, stronger effect = higher value.
[12] abbreviates: measured here: relative caspase fold change +Dox/-Dox.
Where [13] appears, read: measured here: total cells with miR-34 induction, stronger effect = lower value.
[14] abbreviates: measured here: total cells without miR-34 induction.
The mark [15] stands for this setting: measured here: epithelial PC-3E GFP cell survival.
[16] abbreviates: measured here: mesenchymal TEM4-18 mCherry cell survival.
The mark [17] stands for this setting: stronger effect = lower value, cell number ratio, induced over uninduced.

Chain of Mitogen-activated protein kinase 7 (Homo sapiens) (Q13164 whole entry, looked up, the tested form may be a part): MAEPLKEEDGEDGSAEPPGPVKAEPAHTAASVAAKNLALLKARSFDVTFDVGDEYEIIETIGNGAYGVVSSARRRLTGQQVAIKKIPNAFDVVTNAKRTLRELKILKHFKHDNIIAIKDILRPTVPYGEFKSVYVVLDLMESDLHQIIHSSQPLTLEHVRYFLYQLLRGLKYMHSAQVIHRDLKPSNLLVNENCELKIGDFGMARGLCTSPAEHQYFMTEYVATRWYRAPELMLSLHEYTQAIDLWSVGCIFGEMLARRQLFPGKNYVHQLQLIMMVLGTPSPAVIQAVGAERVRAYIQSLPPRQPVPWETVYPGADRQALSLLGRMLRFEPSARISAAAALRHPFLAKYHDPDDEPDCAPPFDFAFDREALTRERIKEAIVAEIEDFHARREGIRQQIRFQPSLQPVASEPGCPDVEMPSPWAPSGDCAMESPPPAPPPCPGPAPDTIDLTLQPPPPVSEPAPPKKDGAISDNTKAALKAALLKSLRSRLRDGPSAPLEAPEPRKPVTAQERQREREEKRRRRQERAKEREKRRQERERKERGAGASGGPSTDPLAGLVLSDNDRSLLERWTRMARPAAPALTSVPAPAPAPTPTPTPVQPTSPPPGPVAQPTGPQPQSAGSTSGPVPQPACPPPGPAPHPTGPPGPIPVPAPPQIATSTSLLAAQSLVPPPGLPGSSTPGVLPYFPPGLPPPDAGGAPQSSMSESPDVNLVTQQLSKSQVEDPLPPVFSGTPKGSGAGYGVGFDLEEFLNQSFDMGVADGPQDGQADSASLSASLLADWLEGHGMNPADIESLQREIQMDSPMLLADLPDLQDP

With `CC1=NN=C(c2ccc(N)cc2)c2cc3c(cc2C1)OCO3`, in assay [1], the period change was 0.095 h (inactive). Further, the inhibition (usually the change of the read-out against control, counted positive when it falls) in assay [2] is 3% (inactive). The fluorescence ratio (interference) in assay [3] is 1 (inactive). Moreover, the results for the remaining activity in assay [4] and in assay [5] were 114% (inactive) and 78.1% (inactive), respectively. In addition, the fold change in assay [6] (stronger effect = lower value) was 1.05 (inactive) and 1 (inactive); in [6] (setting [12]), 0.665 and 1.11. Moreover, the cell count in [6] (setting [13]) was 10000 and 7840; in assay [6] (setting [14]), 9520 and 7820. Also, the compound was classed as inactive in assay [7]. For the same compound, the z-score in assay [8] was 0.825 (inactive) and 4.29 (active).
As to `O=C(Cc1ccc(Cl)c(Cl)c1)N1CCCCC1CN1CCCC1` (stereo not drawn), the period change in assay [1] was -0.135 h (inactive). Further, the inhibition in [2] is -2% (inactive). Also, the fluorescence ratio (interference) in [3] is 0.9 (inactive). The results for the remaining activity in assay [4] and in assay [5] were 106% (inactive) and 90.2% (inactive), respectively. The fold change in [6] (stronger effect = lower value) is 1.01 (inactive) and 0.956 (inactive); in assay [6] (setting [12]), 1.27 and 0.734. The cell count in assay [6] (setting [13]) is 9780 and 8020; in assay [6] (setting [14]), 9720 and 8380. In [7], the result was inactive. The z-score in assay [8] is 0.175 (inactive) and -0.475 (inactive).
Consider `CC(N)Cc1c[nH]c2ccc(O)cc12` (stereo not drawn), for which the period change in [1] is -0.08 h (inactive). Moreover, in assay [2], the inhibition was -7% (inactive). In addition, in [3], the fluorescence ratio (interference) was 0.9 (inactive). Further, the values for the remaining activity in assay [4] and in assay [5] were 105% (inactive) and 122% (inactive), respectively. The fold change in assay [6] (stronger effect = lower value) is 1.02 (inactive) and 0.98 (inactive); in [6] (setting [12]), 1.63 and 0.84. Moreover, the cell count in assay [6] (setting [13]) was 11100 and 9190; in [6] (setting [14]) it was 10900 and 9370. For the same compound, the outcome in assay [7] was inactive. Besides, the z-score in [8] is 0.365 (inactive) and 0.08 (inactive).
For `CC(CC(C(N)=O)(c1ccccc1)c1ccccc1)N(C)C` (stereo not drawn), the parasite load remaining in assay [9] is 59.7% (inactive). Further, in assay [9], the viability – broadly, a read-out of living cells in per cent, often relative to untreated cells – came to 166%. Also, in [10], the red/green cell ratio (normalised) was 0.86 (inactive). Further, the normalised cell number in [10] (setting [15]) was determined as 1.14; in assay [10] (setting [16]), 0.99. For the same compound, the fold change in assay [6] (stronger effect = lower value) was 0.911 (inactive); in [6] (setting [12]) it was 5.38. The cell count in assay [6] (setting [13]) came to 11900; in assay [6] (setting [14]) it was 13000. Also, the luciferase signal in assay [11] was 172 AU (inactive).
For `CCCN1CCO[C@@H]2c3cc(O)ccc3OC[C@H]21`, the period change in assay [1] was -0.065 hour (inactive) and 0.1 hour (inactive). Also, the inhibition in assay [2] was -4% (inactive) and -2% (inactive). In addition, the fluorescence ratio (interference) in [3] is 1 (inactive). Besides, the remaining activity (as a rule, the signal under treatment as a percentage of the control signal) in assay [4] is 109% (inactive); in assay [5] it was 102% (inactive). The fold change was 0.978 (inactive) and 0.932 (inactive) in assay [6] (stronger effect = lower value); 1.67 and 0.977 in assay [6] (setting [12]). Besides, the cell count is 9750 and 8460 in assay [6] (setting [13]); 9980 and 9070 in [6] (setting [14]). Also, the z-score in assay [8] was 0.53 (inactive) and -0.06 (inactive).
As to `CC(=O)NCCc1c[nH]c2ccccc12`, in [1], the period change was 0.04 h (inactive). The inhibition in assay [2] is -3% (inactive). Also, the fluorescence ratio (interference) in assay [3] was 0.9 (inactive). Also, the remaining activity was 90.2% (inactive) in [4] and 105% (inactive) in [5]. Moreover, the fold change in assay [6] (stronger effect = lower value) was 1.01 (inactive) and 0.947 (inactive); in assay [6] (setting [12]), 0.736 and 0.687. The cell count in assay [6] (setting [13]) is 10200 and 9110; in assay [6] (setting [14]) it was 10200 and 9620. The result in assay [7] was inactive. In addition, the z-score in assay [8] is 0.505 (inactive) and 0.035 (inactive).
As for `C/C(O)=C(\C#N)C(=O)Nc1cc(Br)ccc1Br`, the period change in [1] is 0.265 h (inactive). For the same compound, in assay [2], the inhibition was 1% (inactive). Further, the fluorescence ratio (interference) in assay [3] is 1 (inactive). For the same compound, the remaining activity in assay [4] is 116% (inactive); in assay [5], 112% (inactive). Further, the fold change in assay [6] (stronger effect = lower value) was 1.11 (inactive) and 0.867 (inactive); in assay [6] (setting [12]) it was 0.986 and 2.29. For the same compound, the cell count is 5190 and 8220 in assay [6] (setting [13]); 4660 and 9480 in assay [6] (setting [14]). In addition, in [8], the z-score was 2.97 (active).
As for `O1[As]2O[As]3O[As]1O[As](O2)O3`, the parasite load remaining in assay [9] is 61.8% (inactive). For the same compound, the viability in [9] is 103%. Further, in [10], the red/green cell ratio (normalised) was 0.77 (inactive). For the same compound, the normalised cell number in assay [10] (setting [15]) came to 1.19; in assay [10] (setting [16]), 0.92. For the same compound, the fold change in [6] (stronger effect = lower value) is 0.844 (inactive); in assay [6] (setting [12]), 2.16. For the same compound, the cell count in assay [6] (setting [13]) was found to be 11700; in [6] (setting [14]), 13900.
`O=C(N[C@H]1CN2CCC1CC2)c1ccc(Cl)cc1`: the inhibition in assay [2] was -1% (inactive). Further, the fluorescence ratio (interference) in assay [3] is 1 (inactive). For the same compound, the results for the remaining activity in [4] and in assay [5] were 93.4% (inactive) and 109% (inactive), respectively. For the same compound, the fold change was 1.07 (inactive) in assay [6] (stronger effect = lower value); 0.932 (inactive) in assay [6] (setting [17]); 1.52 and 1.27 in assay [6] (setting [12]). Also, the cell count in assay [6] (setting [13]) was 10700 and 8830; in assay [6] (setting [14]), 10000 and 9480. The compound was classed as inactive in assay [7]. Moreover, in assay [8], the z-score was 0.385 (inactive) and 0.125 (inactive).
For the compound `c1ccc2sc(C3(N4CCCCC4)CCCCC3)cc2c1`, the period change in [1] is -0.2 h (inactive). Also, the inhibition in assay [2] is -3% (inactive). For the same compound, the fluorescence ratio (interference) in [3] was 1 (inactive). For the same compound, the figures for the remaining activity in assay [4] and in assay [5] were 107% (inactive) and 110% (inactive), respectively. For the same compound, the fold change in assay [6] (stronger effect = lower value) is 0.986 (inactive); in [6] (setting [17]), 0.965 (inactive); in [6] (setting [12]) it was 1.78 and 0.772. Moreover, the cell count in assay [6] (setting [13]) is 8350 and 7790; in [6] (setting [14]), 8470 and 8070. For the same compound, in assay [7], the outcome was inactive. The z-score in [8] was -1.48 (inactive) and -1.21 (inactive).
Take `CCOC(=O)c1ncn2c1[C@@H]1CCCN1C(=O)c1cc(OC)ccc1-2`: the period change in assay [1] is -0.11 h (inactive). Moreover, the inhibition in assay [2] was 0% (inactive). The fluorescence ratio (interference) in [3] is 1 (inactive). For the same compound, the remaining activity in [4] was 125% (inactive); in [5] it was 110% (inactive). The fold change in [6] (stronger effect = lower value) is 1.04 (inactive) and 0.964 (inactive); in assay [6] (setting [12]), 0.593 and 0.443. Moreover, the cell count in assay [6] (setting [13]) is 9220 and 8750; in [6] (setting [14]), 8880 and 9080. Besides, the compound was called inactive in assay [7]. The z-score in [8] was 0.505 (inactive) and 0.115 (inactive).
As for `NCc1cc(=O)[nH]o1`, the period change in assay [1] was -0.1 h (inactive). The inhibition in assay [2] was -3% (inactive). Besides, the fluorescence ratio (interference) in assay [3] is 1 (inactive). Further, the remaining activity in [4] was 112% (inactive); in assay [5], 89% (inactive). Also, the fold change in assay [6] (stronger effect = lower value) was 0.974 (inactive); in [6] (setting [17]) it was 0.899 (inactive); in assay [6] (setting [12]), 1.71 and 1.62. For the same compound, the cell count in assay [6] (setting [13]) was 10400 and 8970; in assay [6] (setting [14]), 10700 and 9980. The result in assay [7] was inactive. Further, the z-score in assay [8] was 0.465 (inactive) and -0.045 (inactive).
As for `CCCCCCCCCCNCCC` (tested in a mixture with another compound), the parasite load remaining in assay [9] is 23% (inactive). In addition, the viability in [9] came out at 92.6%. Further, in assay [10] (counts scaled to control wells, 1 = unselective), the red/green cell ratio (normalised) is 0.92 (inactive). Besides, the normalised cell number in [10] (setting [15]) stood at 1.01; in assay [10] (setting [16]), 0.93. For the same compound, the fold change in assay [6] (setting [17]) was 0.945 (inactive); in assay [6] (setting [12]) it was 1.32. Further, the cell count in [6] (setting [13]) is 11300; in assay [6] (setting [14]), 11900.
